Screening results from PubChem.
HT1080-NT tox = kills 2HG-producing HT-1080-NT fibrosarcoma cells | Potency, µM (top dose mostly 46.1 µM), for inactives: at the highest dose activity, negative = less viability, most hits filed as cytotoxic | 1.6% of 360,000 active | HT-1080-NT fibrosarcoma viability, CellTiter-Glo ATP luminescence, 48 h;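 note: NT is the 2HG producing partner of a matched IDH1 knockdown line; potency is the fitted concentration of half-maximal effect; 0% = DMSO-treated cells and -100% = media-only wells without cells; nearly all actives have a fitted effect of over 55% in size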
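A 48-hour cytotoxicity screen used HT-1080-NT cells plated 2 hours before compound delivery. ATP-based CellTiter-Glo luminescence measured viability, normalized to DMSO and no-cell controls.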
HT1080 IDH1KD tx = toxicity to HT-1080 IDH1 knockdown cells (counter line). HT-1080 IDH1 knockdown viability, ATP luminescence, 48 h. Potency, µM (titrated, usually from 46.1 µM), for inactives: top-dose activity, negative = toxicity, usual class: cytotoxic. 2% of 360,000 active;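 note: potency is the fitted concentration of half-maximal effect; 0% = DMSO wells and -100% = cell-free medium wells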
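Assay cells: HT-1080 with IDH1 knockdown, 750 per well, RPMI/5% FBS. Exposure: 48 h at 37 °C following 2 h pre-incubation. Read: CellTiter-Glo luminescence; fitted concentration-response, curve class assigned.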
DT40 TDP1 CPT = DT40-hTDP1 cell growth loss with CPT | chicken DT40 Tdp1-/-;hTDP1 cells + 20 nM CPT, ATP luminescence, 48 h | Potency, µM (highest dose often 46.2 µM), for inactives: at the top dose activity change, negative = growth inhibition, most hits filed as inhibitors | 12% of 420,000 active | AID 686979; note: potency is the fitted concentration of half-maximal effect; nearly all actives have a fitted effect of over 55% in size
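Chicken DT40 Tdp1-/- cells complemented with human TDP1, 400 cells/well, exposed to compounds plus 20 nM camptothecin for at least 48 h at 37 C; viability read as ATP content by CellTiter-Glo luminescence.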
TDP1 cell noCPT = qHTS for Inhibitors of human tyrosyl-DNA phosphodiesterase 1 (TDP1): qHTS in cells in absence of CPT. AID 686978, 2013. Potency, µM (titrated, usually from 46.2 µM), without a hit: top-dose activity change, negative = growth inhibition, hits mostly inhibitors. 15% of 420,000 active. DT40 Tdp1-/- hTDP1 cells, no CPT, ATP luminescence, 48 h; note: potency is the fitted concentration of half-maximal effect; nearly all actives have a fitted effect of over 55% in size
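Stably hTDP1-transfected Tdp1-null chicken DT40 cells were treated with library compounds minus camptothecin and grown for at least 48 hr at 37 °C, after which cellular ATP was quantified by luminescence.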
IL-1B inflam inh = inflammasome signaling inhibition, IL-1 beta readout; THP-1 LPS/ATP IL-1B secretion, AlphaLISA, 16 h; hits give low values; activity change, % at 57.5 µM; 4.7% of 360,000 active; in the data active = activity change below about -50%; inconclusive = mostly about -30% to -49%
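THP-1 cells pretreated 1 hr with compounds (up to 57.5 uM final), then stimulated with LPS (250 ng/mL final) plus ATP (1.25 mM final); secreted IL-1B measured by AlphaLISA after 16 hr, decreased signal indicating inhibition.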
ELG1 DNA repair = blocks ELG1-dependent DNA repair in HEK293T cells; HEK293T ELG1-luciferase reporter, luminescence, 16 h; DNA damage induced by 5-fluorouridine; Potency, µM (top dose mostly 46.1 µM), for inactives: at the highest dose activity change, negative = inhibition, hits mostly inhibitors; 2.3% of 330,000 active; AID 504467; note: potency is the fitted concentration of half-maximal effect; nearly all actives have a fitted effect of over 55% in size
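Overnight (16 hr) co-exposure of 2,000 cells/well to 5-fluorouridine and compound at 37 °C preceded detection. Luciferase was quantified via ONE-Glo luminescence; loss of signal denotes inhibition.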
* = called active by the depositor; i = inactive; ? = inconclusive; nt = no result given; [ ] = another dose, or the depositor's remark. Most compounds without a hit are left out; they make up all but 19% or so of the library. Unless noted, calls come from the whole dose curve; as a rule, active = well fitted curve in the direction sought with a large enough effect; inconclusive = small, poorly fitted or top-dose-only effect, or another doubt; inactive = no such curve, though single readings can be large; an effect the other way counts as inactive or inconclusive. Unless noted, % is set by controls: 0 for no effect and ±100 for the full control effect.

SMILES	HT1080-NT tox	HT1080 IDH1KD tx	DT40 TDP1 CPT	TDP1 cell noCPT	IL-1B inflam inh	ELG1 DNA repair
CCC(C)NC(=O)c1sc2nc(C)c(C(=O)Nc3ccc(C)cc3C)c(-c3ccccc3Cl)c2c1N (centres undefined)	nt	nt	15µM*	?	nt	nt
O=C1/C(=C/N(C(=O)c2ccco2)c2ccc(Cl)cc2)Sc2ccccc21	-12%	1%	23µM*	16µM*	?	?
Cc1cccc(C)c1NC(=O)C(c1ccccc1)N(C)CCc1ccccc1 (centres undefined)	?	?	?	18µM*	18	nt
O=C(c1cc(-c2ccc(Br)cc2)on1)N1CCc2ccccc2C1	21%	15%	0%	-25%	-9	17%
CCOc1cc(/C=N/N2CCOCC2)ccc1OCc1ccc(C(=O)OC)o1	0%	?	3%	-25%	-8	-12%
CC1=C(C(=O)N(C(C)C)C(C)C)CC(CC(=O)NCc2ccco2)C(=O)N1CCC1=CCCCC1 (centres undefined)	16%	-9%	?	?	-18	nt
Cc1ccc2cc(CN(Cc3ccco3)C(=S)NCC3CCCO3)c(=O)[nH]c2c1 (centres undefined)	0%	-9%	?	21µM*	-7	21µM*
O=C(CCC(=O)Nc1ccc(F)cc1)N/N=C/c1ccccc1O	-1%	-16%	?	?	150	10%
NC1=NC2(CCCC2)N=C(Nc2ccccc2)N1	5%	27%	4%	-2%	-5	-11%
CC(C)NC(=O)N1CCCC2(CCN(C(=O)c3ccco3)CC2)C1	nt	nt	0%	-5%	nt	nt
CC(=O)c1ccc(NC(=O)c2cc3sccc3n2Cc2ccc(Cl)cc2)cc1	nt	nt	16µM*	16µM*	nt	nt
O=S(=O)(Oc1ccc(Cl)cc1)c1cccc2cccnc12	-10%	6%	6%	?	-15	17%
Cc1cccc(NC(=O)Nc2cccc(C)n2)n1	2%	0%	4%	-3%	-1	?
CCc1ccccc1NC(=O)CSc1nc2c(c(=O)[nH]1)CN(Cc1ccccc1OC)CC2	nt	nt	?	-27%	nt	nt
CCCN1C(=S)c2ccccc2C1c1ccccc1 (centres undefined)	5%	1%	26%	-20%	-3	?
Cc1cccc(C)c1NC(=O)C1c2cccc[n+]2CC(=O)N1Cc1cccs1 (centres undefined)	7%	9%	?	?	-1	?
Cc1cccc(NNC(N)=S)c1	6%	15%	?	?	11	1%
Cc1cc(F)ccc1NC(=O)c1c(C)oc2c1C1=NCCN1C=N2	nt	nt	0%	-15%	nt	nt
O=C(NC1CC1)c1ccc(CSCc2ccccc2Cl)o1	?	?	?	?	5	-15%
CCOc1ccc(C2C(C(=O)Nc3ccccc3)=C(C)Nc3nc(SCc4cccc(OC)c4)nn32)cc1 (centres undefined)	nt	nt	-7%	1%	nt	nt
O=c1[nH]cnc2nc(-c3ccccc3)c(-c3ccccc3)nc12	2%	4%	1.5µM*	2.9µM*	41	11%
O=C(CSC1=NCCN1)C1COc2ccccc2O1 (centres undefined)	2%	?	18µM*	?	-13	10%
Cc1cccc(N2CCN(c3nc4ccccc4n4cnnc34)CC2)c1C	1%	-1%	26µM*	?	6	13%
CN(C)CCCN(C(=O)c1ccc(S(=O)(=O)N(C)Cc2ccccc2)cc1)c1nc2c(F)cccc2s1	?	-27%	?	-7%	-96*	2%
CCOC(=O)c1cnc2ccc(OC(F)(F)F)cc2c1Nc1ccccc1C(=O)O	nt	nt	?	15µM*	nt	nt
SMILES	HT1080-NT tox	HT1080 IDH1KD tx	DT40 TDP1 CPT	TDP1 cell noCPT	IL-1B inflam inh	ELG1 DNA repair
C[C@@H](OC(=O)c1[nH]cnc1C(=O)NCc1ccc(CNC(=O)OC(C)(C)C)cc1)c1ccccc1	?	?	21µM*	16µM*	-21	13µM*
BrC(=C\c1ccccc1)/C=N/N1CCN(Cc2ccccc2)CC1	-5%	-16%	1.8µM*	3.3µM*	-20	-11%
O=[N+]([O-])c1ccc(Nc2nc(NCCN3CCOCC3)nc(Nc3ccc(I)cc3)n2)cc1	nt	nt	7.1µM*	4.5µM*	nt	nt
O=C(Nc1cccc(NC(=O)c2ccccc2)n1)c1ccccc1	1%	18%	-8%	?	-2	-8%
COC(=O)CC1C(C)(C)C(OC(C)=O)C2[C@H](OC(C)=O)[C@]34O[C@]2(O)[C@]1(C)C3CC[C@]1(C)C4=CC(=O)OC1c1ccoc1 (some centres undefined)	nt	nt	?	16µM*	nt	nt
O=C(NCc1ccccc1)C1C(c2ccc3c(c2)OCO3)=Nc2ccccc2N1C(=O)c1cccc(C(F)(F)F)c1 (centres undefined)	-5%	-14%	16µM*	?	-20	nt
COc1ccc(/C=C2/C(=O)C(C)(C(C)C)CCC2C)cc1 (centres undefined)	24%	27%	13%	-27%	17	2%
COCCC(=O)N(Cc1ccc2c(c1)OCO2)C(C(=O)NC1CCCCC1)c1ccncc1 (centres undefined)	1%	-3%	-7%	?	21	12%
COc1cccc2c1C(=O)C=C(C)C2=O	18µM*	?	2.9µM*	4.6µM*	-100*	?
Cc1ccc(Oc2cc(NC(=O)CCCn3nc([N+](=O)[O-])cc3C)cc([N+](=O)[O-])c2)cc1	-5%	-5%	?	?	?	?
O=C(Nc1ccc(Br)cc1)C1CCCN1S(=O)(=O)c1cccs1 (centres undefined)	-12%	-16%	21µM*	13µM*	6	?
COc1ccc(/C=C(\C#N)c2nc(-c3cc4c(ccc5ccccc54)oc3=O)cs2)cc1O	nt	nt	2.9µM*	3.3µM*	nt	nt
COc1ccc(C(=O)NN/C=C/C(=O)c2ccc(Br)cc2)cc1	-18%	-26%	23µM*	?	69	nt
O=C(N/N=C/c1cccs1)c1cc(-c2ccc(Cl)s2)[nH]n1	?	-18%	-13%	?	?	5%
